# Data taken from the emibetuzumab library of Makowski et al. (2022).
# The list shows a part of the results. No count for the full screen is at hand.
# B1: VH:VL chains; a variant is named by its letters at X, in order (parent)
# chain 1: QVQLVQSGAEVKKPGASVKVSCKASGYTFTDYXMHWVRQAPGQGLEWMGXVNPNXXXTTYNQKFEGRVTMTTDTSTSTAYMELRSLRSDDTAVYYCARXNXLDXWGQGTTVTVSS
# chain 2: DIQMTQSPSSLSASVGDRVTITCSVSSSVSSIYLHWYQQKPGKAPKLLIYSTSNLASGVPSRFSGSGSGTDFTLTISSLQPEDFATYYCQVYSGYPLTFGGGTKVEIK
# Variants of: B1
# Assay: yeast display scFab, FACS + sequencing
# Details: with MET
# How it was run: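 Round-3 sorted and input populations from a heavy-chain CDR mutant scFab yeast library were deep sequenced in two replicates. Sorting used FACS on cells labelled for 3 h at room temperature with 1 nM HGFR-Fc and anti-Myc in PBSB with 1% milk, keeping the top 50% antigen-positive cells. Any sequence seen in both antigen-positive samples was called a binder, while one seen only in the input was called a non-binder.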
row,Variant,antigen binding call
1,YRRGGAAS,binds
2,VRRTSAAS,no binding
3,VRRGGAAS,binds
4,FRRGGAAS,binds
5,VKGAGAAS,no binding
6,DEGGTAGA,no binding
7,FRRRGSLV,binds
8,YRRRGYLV,no binding
9,FGRRGAGV,no binding
10,YRRRGSLV,binds
11,YRRRGSVV,binds
12,YRRGGSWV,binds
13,YGETGFWY,no binding
14,DKTKSDWV,no binding
15,VAREGDLA,no binding
16,AARADDVY,no binding
17,YRRRGAWV,binds
18,VRRGGAWV,no binding
19,YRRGGAWV,binds
20,VRRRGSWV,binds
21,YRRRGSWV,binds
22,VRGAGSWV,no binding
23,VTEEGSWV,no binding
24,DEGKDDVA,no binding

row,Variant,antigen binding call
1,DTGGGDAY,no binding
2,DTTEASLV,no binding
3,FRGRSSVA,binds
4,FRGRDSVA,binds
5,DRGRDDVA,no binding
6,FRGRDFVA,no binding
7,DTGTSDLY,no binding
8,FARAGDWV,no binding
9,FEAGDDGV,no binding
10,FRAGDAGV,binds
11,FRAGGVGV,no binding
12,FEATAAGS,no binding
13,FRARGAGV,binds
14,VRAGDAGV,no binding
15,FRARGAGS,binds
16,FRAGGAGV,binds
17,VKGRADWV,no binding
18,FRAGGSSV,binds
19,YRGRTAAY,binds
20,YRERAAGY,binds
21,YRGRSAGY,binds
22,YRGRTAAF,binds
23,SAGRSDLV chain 1 R67H,no binding
24,SEARSDWV,no binding

row,Variant,antigen binding call
1,AARADAGA,no binding
2,YRTRDDLY,no binding
3,YRGRTAAD,binds
4,FKGRSASY,no binding
5,YRGRSAAY,binds
6,YRGRSASY,binds
7,YGKRDASY,no binding
8,YTKETAAD,no binding
9,YRTRDAGY,binds
10,DKGGAVWT,no binding
11,SEARSSSA,no binding
12,DTTKGDVV,no binding
13,DEGGTSSA,no binding
14,DTTRADVD,no binding
15,DRGGDSSS,binds
16,DTTKSSSS,no binding
17,DRGGDSLD,no binding
18,DATGGSSS,no binding
19,DRGGDDGS,no binding
20,DRTGDSSS,binds
21,DKGGSDVV,no binding
22,STRGADAV,no binding
23,DKEEADGV,no binding
24,FRAGSAVV,binds

row,Variant,antigen binding call
1,FRTGDDWV,no binding
2,FRTGDAWV,binds
3,FRTGDDLV,no binding
4,FRAGGAWV,binds
5,VATGDSLV,no binding
6,FRTGDSLV,binds
7,SKTKSDVV,no binding
8,SAREGSSA,no binding
9,DEARGAGD,no binding
10,FRTKGAWV,binds
11,FRRGGAWV,binds
12,FRRGGAVV,binds
13,FRGRDVVV,no binding
14,FATKGAWV,no binding
15,AARETVGA,no binding
16,STAESDLD,no binding
17,YAGRGFGF,no binding
18,YAAAAFGY,no binding
19,YRGRGFAS,binds
20,YRGRGFGY,binds
21,YRGRGFGF,binds
22,YAGRSFGS,no binding
23,YRGRGFGS,binds
24,DAGGGAVV,no binding

row,Variant,antigen binding call
1,YATGDDVA,no binding
2,DGGGNDLV,no binding
3,VATRGYLV,no binding
4,AARADDVD,no binding
5,SRGKSFGS,no binding
6,YRGKGFGS,binds
7,DEGKGFGS,no binding
8,YRGRGVGF,binds
9,YAKEGDGV,no binding
10,VGKGDDAA,no binding
11,YRGRGSSF,binds
12,YRGRGASF,binds
13,VRTEDASF,no binding
14,YTTGSASF,no binding
15,FRTGDDSF,no binding
16,FRTGDSAS,binds
17,FRTGDAVS,binds
18,FRTGDAVF,binds
19,VTGGDSLV,no binding
20,FKTRDFAY,no binding
21,VEKEGDVY,no binding
22,DATGGASD,no binding
23,AKGEDSVF,no binding
24,YRAGGYVF,binds

row,Variant,antigen binding call
1,YRRRGYVF,binds
2,YRRGGYVD,no binding
3,YRAGGYVD,binds
4,YKRRSSVF,binds
5,SEARSSSF,no binding
6,YRRRGAVF,binds
7,YRRRGSVF,binds
8,VAGGAYLY,no binding
9,DTATADWA,no binding
10,FRARGAAV,binds
11,YRARSAAV,binds
12,YAARGAAV,no binding
13,YGARNAAV,no binding
14,FRAGGAAV,binds
15,FRRGDAAV,binds
16,DTAESSSF,no binding
17,YTGTSDGV,no binding
18,VEGGGAVV,no binding
19,FRTKDDVY chain 1 E46K,no binding
20,FRARSAAV,binds
21,DRAGDAAV,no binding
22,SEARSAAV,no binding
23,FREGGSGD,no binding
24,FRAGGSGD,binds

row,Variant,antigen binding call
1,FAAGGSGD,no binding
2,FRKGGSGD,binds
3,VGETSYVD,no binding
4,SKRKSSGA,no binding
5,SKKRGSGA,binds
6,SAAGGAGA chain 1 L45S,no binding
7,SKERGDGA,no binding
8,SKAGGAGA,binds
9,SKAGGVGA,no binding
10,SKTKSSGA,no binding
11,SKAKGFGV,no binding
12,SGEEGSGA,no binding
13,SKAKGSGV,binds
14,SKTRGAGV,no binding
15,SKAKGSGA,binds
16,VAATADAV,no binding
17,VAGTSDGA,no binding
18,DATGGFGV,no binding
19,DAGEGFVA,no binding
20,VEEEAFAV,no binding
21,VTGEDSLV,no binding
22,VETGNSGA,no binding
23,YRERGAAF,binds
24,YRERGAGF,binds

row,Variant,antigen binding call
1,DRGRDDAA,no binding
2,DAKEGDLV,no binding
3,DATGGSLD,no binding
4,YRTGGSLD,binds
5,YREKGSLD,binds
6,YRTKASLD,binds
7,YRAKGSLD,binds
8,DTREGDVA,no binding
9,STAESDGA,no binding
10,VGEGGDAY,no binding
11,VAEKGFLV,no binding
12,SRRETFVF,no binding
13,DGGTNDVA,no binding
14,VAGTDAGD,no binding
15,VKGRASGY,no binding
16,FKGRGSGY,binds
17,FKGRGSLY,binds
18,FKGEGSLY,no binding
19,YTRGAAVA,no binding
20,YTRGAALA,no binding
21,YKRGASLA,binds
22,YTRGADVA,no binding
23,YKRGASVA,binds
24,YTRGASGA,no binding

row,Variant,antigen binding call
1,YRTAGAGD,binds
2,YRTAGSSD,binds
3,YRTAGAAD,binds
4,YRTAGSGD,binds
5,VATGDDGV,no binding
6,STAESSSF,no binding
7,DKTGNDVA,no binding
8,DRAGDDVY,no binding
9,YTGTSAVA,no binding
10,SEGRGDAA,no binding
11,VKGRADAA,no binding
12,SAGRGSAA,no binding
13,VAGRGSAA,no binding
14,SKGRGSAA,binds
15,VKGRGSAA,binds
16,VRGGGFGD,binds
17,VEGGGDGD,no binding
18,VRGRGFLD,binds
19,VRGGGFGV,no binding
20,AAGRGFLD,no binding
21,VRRANFLD,no binding
